Measurements: PubChem BioAssay (Tox21)
Values joined by “and” are separate entries in the source; they are usually repeats but may differ in a detail not shown here. Equal entries are not always repeated. Records with an inconclusive call do not appear. Where a call stands in place of a potency, no number is given. Some structures have more than one record in an assay (separate samples or runs), and their calls can disagree. Active and inactive are the calls of the source. Unless noted, the call rests on the fitted dose curve; in most records, active means well fitted curve in the direction sought with a large enough effect in the repeat runs; inconclusive means weak or mixed curves; inactive means no such curve, though single readings can be large; an effect the other way counts as inactive or inconclusive.

Columns and labels:
[1] = qHTS assay to identify aromatase inhibitors - cell viability counter screen (AID 743084);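 further: cells stimulated with testosterone during compound exposure; nearly all actives have a fitted effect of over 55% in size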; further: potency means the concentration at half of the fitted maximal effect
[2] = molecular target: Aryl hydrocarbon receptor (Homo sapiens) (UniProt P35869); assay: qHTS assay to identify small molecule that activate the aryl hydrocarbon receptor (AhR) signaling pathway (AID 743085);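 further: HG2L7.5c1 human HepG2 liver cells with stably integrated DRE-driven firefly reporter; series mostly up to about 70 µM; nearly all actives have a fitted effect of over 15% in size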
Chain of Aryl hydrocarbon receptor (Homo sapiens) (P35869 whole entry, looked up): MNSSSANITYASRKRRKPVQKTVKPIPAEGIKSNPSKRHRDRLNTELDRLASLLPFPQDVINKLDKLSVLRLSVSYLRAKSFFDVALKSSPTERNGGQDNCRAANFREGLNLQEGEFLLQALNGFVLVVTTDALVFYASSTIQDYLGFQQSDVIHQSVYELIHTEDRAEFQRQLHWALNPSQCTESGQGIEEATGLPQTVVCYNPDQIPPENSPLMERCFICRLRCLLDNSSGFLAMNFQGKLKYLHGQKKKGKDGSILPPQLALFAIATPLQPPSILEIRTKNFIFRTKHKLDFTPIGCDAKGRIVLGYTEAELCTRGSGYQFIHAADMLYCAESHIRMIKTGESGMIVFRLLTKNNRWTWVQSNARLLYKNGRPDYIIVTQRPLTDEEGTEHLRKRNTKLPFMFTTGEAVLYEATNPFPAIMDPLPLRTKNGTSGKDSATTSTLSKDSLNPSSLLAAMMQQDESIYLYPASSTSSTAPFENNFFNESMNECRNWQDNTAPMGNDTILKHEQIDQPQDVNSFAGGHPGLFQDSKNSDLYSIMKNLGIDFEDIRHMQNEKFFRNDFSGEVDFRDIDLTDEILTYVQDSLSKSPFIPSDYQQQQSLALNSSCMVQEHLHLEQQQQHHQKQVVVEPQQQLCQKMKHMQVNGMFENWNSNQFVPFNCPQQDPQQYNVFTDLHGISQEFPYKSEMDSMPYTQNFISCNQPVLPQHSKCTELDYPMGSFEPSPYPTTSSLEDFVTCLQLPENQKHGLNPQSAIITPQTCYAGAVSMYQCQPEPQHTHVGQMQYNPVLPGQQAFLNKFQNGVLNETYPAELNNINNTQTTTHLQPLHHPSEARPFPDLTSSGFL
Summary of the method: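 A multiplexed format paired cell viability (CellTiter-Fluor fluorescence) with AhR-dependent luciferase output (ONE-Glo luminescence) in the same wells of HepG2 DRE-luc cells after 24 h compound exposure at 37C.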

[3] = qHTS assay to identify small molecule that activate the aryl hydrocarbon receptor (AhR) signaling pathway - cell viability counter screen (AID 743086); further: nearly all actives have a fitted effect of over 45% in size; further: potency means the concentration at half of the fitted maximal effect
Summary of the method: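 Cytotoxicity counter screen: CellTiter-Fluor signal (30 min, 37 C) in 4000 HepG2 cells/well carrying the DRE-luciferase reporter, following 24 h compound exposure at 37 C.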

[4] = qHTS assay to identify small molecule antagonists of the peroxisome proliferator-activated receptor gamma (PPARg) signaling pathway - cell viability counter screen (AID 743194); conditions: Potency: co-treated with 50 nM rosiglitazone unless noted; further: nearly all actives have a fitted effect of over 55% in size; further: potency means the concentration at half of the fitted maximal effect
Summary of the method: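 Viability was measured as CellTiter-Glo luminescence in GeneBLAzer PPARg UAS-bla HEK293H cells. These cells had been exposed 17 h at 37 C to compounds together with rosiglitazone at 50 nM final, with the beta-lactamase readout taken in the same wells.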

[5] = qHTS assay for small molecule agonists of the antioxidant response element (ARE) signaling pathway - cell viability counter screen (AID 743203; calls by dose curve; further: nearly all actives have a fitted effect of over 55% in size; further: potency means the concentration at half of the fitted maximal effect)
Summary of the method: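 Cytotoxicity was tested in parallel with the ARE reporter screen. ARE-bla HepG2 cells were exposed to compounds for 16 hrs, and viability was taken from CellTiter-Glo luminescence.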

[6] = qHTS assay for small molecule activators of the heat shock response signaling pathway - cell viability counter screen (AID 743209); further: nearly all actives have a fitted effect of over 50% in size; further: potency means the concentration at half of the fitted maximal effect
Summary of the method: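 Cytotoxicity counter screen run in parallel with the HSE beta-lactamase reporter, using the same wells. HeLa HSE-bla cells received compound for 5 h at 37 C; ATP-based CellTiter-Glo luminescence was measured after 30 min at room temperature.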

[7] = qHTS assay for small molecule agonists of the antioxidant response element (ARE) signaling pathway (AID 743202; active means well fitted activation curve with a large enough effect in the signal ratio in the repeat runs, not every such curve was filed as active; the % refers to the signal ratio; further: potency means the concentration at half of the fitted maximal effect)
Summary of the method: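 After 16 hours of compound treatment at 37 C, HepG2 cells with a stably integrated ARE-driven beta-lactamase reporter were loaded 2 hours at room temperature with LiveBLAzer B/G FRET substrate and fluorescence intensity measured.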

[8] = qHTS assay for small molecule activators of the heat shock response signaling pathway (AID 743210; active means well fitted activation curve with a large enough effect in the signal ratio in the repeat runs, with a control signal flat, not every such curve was filed as active; the % refers to the signal ratio; further: series mostly up to about 63 µM)
Summary of the method: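 Compound exposure lasted 5 h at 37 C in HeLa cells carrying a heat-shock-element-driven beta-lactamase reporter. Read-out: fluorescence intensity after 2.5 h room-temperature loading with LiveBLAzer B/G FRET substrate.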

[9] = molecular target: Peroxisome proliferator-activated receptor gamma (Homo sapiens) (UniProt P37231); assay: qHTS assay to identify small molecule agonists of the peroxisome proliferator-activated receptor gamma (PPARg) signaling pathway (AID 743094; active means well fitted activation curve with a large enough effect in the signal ratio in the repeat runs, not every such curve was filed as active; the % refers to the signal ratio)
Chain of Peroxisome proliferator-activated receptor gamma (Homo sapiens) (P37231 whole entry, looked up): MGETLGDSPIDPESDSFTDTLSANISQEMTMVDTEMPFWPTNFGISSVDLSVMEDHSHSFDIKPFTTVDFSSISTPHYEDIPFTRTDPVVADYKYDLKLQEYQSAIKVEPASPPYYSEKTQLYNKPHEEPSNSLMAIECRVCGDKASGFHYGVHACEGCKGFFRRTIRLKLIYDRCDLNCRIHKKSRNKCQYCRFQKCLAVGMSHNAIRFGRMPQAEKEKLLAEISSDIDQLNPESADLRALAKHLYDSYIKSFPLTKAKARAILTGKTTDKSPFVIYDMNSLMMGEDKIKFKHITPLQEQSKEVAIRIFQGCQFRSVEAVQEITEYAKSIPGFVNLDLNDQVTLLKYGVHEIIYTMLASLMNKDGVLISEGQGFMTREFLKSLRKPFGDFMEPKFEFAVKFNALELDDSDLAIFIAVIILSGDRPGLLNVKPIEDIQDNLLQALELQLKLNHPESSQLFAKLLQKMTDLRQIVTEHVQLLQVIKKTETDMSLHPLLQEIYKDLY
Summary of the method: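 Cells from the PPARg UAS-bla HEK293H line are plated and incubated 5 h at 37C. Compounds in DMSO are pinned in and left 17 h at 37C. LiveBLAzer B/G substrate is then added for 1 h at room temperature before fluorescence is measured.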

[10] = molecular target: Peroxisome proliferator-activated receptor gamma (Homo sapiens) (UniProt P37231); assay: qHTS assay to identify small molecule antagonists of the peroxisome proliferator-activated receptor gamma (PPARg) signaling pathway (AID 743191; calls by dose curve; further: series mostly up to about 63 µM; nearly all actives have a fitted effect of over 30% in size)
Summary of the method: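 Beta-lactamase reporter under UAS control in HEK293H PPARg-bla cells; compound treatment 17 h at 37C. Read-out: fluorescence intensity after 1 h room-temperature incubation with LiveBLAzer B/G FRET substrate.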

| Structure (SMILES) | Potency [1] | Potency [2] | Potency [3] | Potency [4] | Potency [5] | Potency [6] | Potency [7] | outcome [8] | outcome [9] | Potency [10] |
| --- | --- | --- | --- | --- | --- | --- | --- | --- | --- | --- |
| CC(=O)[O][Hg][c]1ccccc1 | 5.31 µM (active) and 1.36 µM (active) and 770 nM (active) | inactive | 9.44 µM (active) and 4.29 µM (active) and 4.86 µM (active) | 686 nM (active) and 309 nM (active) and 1.88 µM (active) | 762 nM (active) and 433 nM (active) and 1.19 µM (active) | 1.22 µM (active) and 1.1 µM (active) and 2.11 µM (active) | – | – | – | – |
| N#CS | inactive | inactive | inactive | inactive | inactive | inactive | inactive | inactive | – | – |
| CCCC[n+]1cccc(C)c1 | inactive | inactive | inactive | inactive | inactive | inactive | 60.9 µM (active) and inactive | inactive | – | – |
| CCCCCCCCn1cc[n+](C)c1 | inactive | inactive | inactive | inactive | inactive | inactive | 4.32 µM (active) and 5.49 µM (active) | inactive | – | – |
| O=S(=O)(O)O | inactive | inactive | inactive | inactive | inactive | inactive | inactive | – | – | – |
| CCC[N+]1(C)CCCC1 | – | – | inactive | inactive | inactive | inactive | inactive | inactive | – | – |
| Cc1cc(-c2ccc(N)c(C)c2)ccc1N | inactive | – | inactive | inactive | inactive | inactive | 8.73 µM (active) | inactive | inactive | inactive |
| CCCCn1cc[n+](C)c1C | inactive | inactive | inactive | inactive | inactive | inactive | 60.8 µM (active) and 54.7 µM (active) and 61.6 µM (active) | inactive | – | – |
| CCCCCCCCCCCCOS(=O)(=O)O | inactive | – | inactive | inactive | inactive | inactive | inactive | – | – | – |
| CCCCCCCCCCCCCCCCn1cc[n+](C)c1 | – | inactive | 62.4 µM (active) and inactive and 30.7 µM (active) | – | – | – | – | inactive | inactive | inactive |
| Oc1cccc2cccnc12 | 1.38 µM (active) and 686 nM (active) | – | inactive and 18.8 µM (active) and 2.05 µM (active) | inactive | inactive and 4.33 µM (active) | 876 nM (active) and inactive and 710 nM (active) | 6.14 µM (active) and 25.9 µM (active) and inactive | inactive | – | – |
| O=C(O)C(Cl)(Cl)Cl | inactive | – | inactive | inactive | inactive | inactive | inactive | inactive | inactive | inactive |
| CCCC[n+]1ccc(C)cc1 | inactive | – | inactive | inactive and 48.7 µM [setting not given] (active) | inactive | 54.7 µM (active) and inactive | 3.91 µM (active) and 4.33 µM (active) and inactive | inactive | – | – |
| CCC(=O)C(CC(C)N(C)C)(c1ccccc1)c1ccccc1 (configuration not stated) | – | inactive | inactive | inactive | inactive | inactive | – | inactive | inactive | inactive |
| CCCCn1cc[n+](C)c1 | inactive | inactive | inactive | inactive | inactive | inactive | inactive | – | – | – |
| CC[N+]1(C)CCCC1 | inactive | inactive | inactive | inactive | inactive | inactive | inactive | inactive | – | – |
| Nc1ccccc1 | inactive | – | inactive | inactive | inactive | inactive | inactive | inactive | inactive | inactive |
| CCCC[n+]1ccccc1C | inactive | – | inactive | inactive | inactive | inactive | – | inactive | – | – |
